Hits are enriched below; roughly 19% of the tested compounds scored in any of these assays.
TDP1 cell noCPT: qHTS for Inhibitors of human tyrosyl-DNA phosphodiesterase 1 (TDP1): qHTS in cells in absence of CPT. DT40 Tdp1-/- hTDP1 cells, no CPT, ATP luminescence, 48 h. hit rate 15% among 420,000. Potency, µM (series often up to 46.2 µM), for the others: at the highest dose activity change, negative = growth inhibition, most hits filed as inhibitors; further: potency means the concentration at half of the fitted maximal effect; on the % scale 0 is the no-effect control and ±100 the full control effect; nearly all actives have a fitted effect of over 55% in size
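Chicken DT40 Tdp1-/- cells stably complemented with human TDP1 were seeded at 400 cells/well with DMSO in place of 20 nM camptothecin. After compound pinning, cells grew at least 48 hr at 37 °C; viability read by CellTiter-Glo luminescence.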
TGFb SMAD3 inh: TGF-b pathway inhibition. AID 588855. hit rate 1.2% among 410,000. HepG2 CAGA-GFP TGF-b/SMAD3 reporter, GFP fluorescence, 18 h; TGF-beta stimulated, 500 pg/mL final. Potency, µM (series often up to 46.1 µM), without a hit: at the highest dose activity, negative = inhibition, hits mostly inhibitors; further: potency means the concentration at half of the fitted maximal effect; on the % scale 0 is the no-effect control and ±100 the full control effect; nearly all actives have a fitted effect of over 65% in size
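GFP signal (ex488/em500-530) from TGF-beta-stimulated HEPG2 CAGA-GFP cells, 500 pg/mL final, 18 h at 37 degrees C in DMEM plus 1% FBS, normalized to unstimulated and DMSO-stimulated controls.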
HepG2 tox: HepG2 cytotoxicity, counter-screen for TGF-b inhibitors; HepG2 CAGA-GFP viability, ATP luminescence, 18 h; Potency, µM (series often up to 46.1 µM), for the others: at the highest dose activity change, negative = cytotoxicity, hits mostly cytotoxic; hit rate 0.76% among 410,000; AID 588856; further: potency means the concentration at half of the fitted maximal effect
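CellTiter-Glo luminescence gave cytotoxicity after 18 hours at 37 degrees C. The cells were HepG2 CAGA-GFP in 1% FBS DMEM, stimulated with 500 pg/mL TGF-beta after compound addition. %Activity was normalised to no-cell wells (complete cell-killing) and DMSO (no toxicity), and curves were fitted and classified.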
IL1B secr inh: inhibitors of inflammasome signaling (IL-1 beta secretion); THP-1 LPS/ATP IL-1B secretion, AlphaLISA, 16 h; hits give low values; activity change, % at 57.5 µM; hit rate 4.7% among 360,000; AID 743279; in the data active means activity change below about -50%; inconclusive means mostly about -30% to -49%; further: on the % scale 0 is the no-effect control and ±100 the full control effect
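THP-1 cells pretreated 1 hr with compounds (up to 57.5 uM final), then stimulated with LPS (250 ng/mL final) plus ATP (1.25 mM final); secreted IL-1B measured by AlphaLISA after 16 hr, decreased signal indicating inhibition.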
TDP1 block: blocks human tyrosyl-DNA phosphodiesterase 1. recombinant TDP1, AlphaScreen DNA substrate cleavage. hit rate 0.28% among 350,000. Potency, µM (top dose mostly 130 µM), inactives show at the highest dose activity change, negative = inhibition, usual class: inhibitors. AID 485290; further: potency means the concentration at half of the fitted maximal effect; on the % scale 0 is the no-effect control and ±100 the full control effect; nearly all actives have a fitted effect of over 40% in size
Target sequence (Q9NUW8 whole entry, looked up): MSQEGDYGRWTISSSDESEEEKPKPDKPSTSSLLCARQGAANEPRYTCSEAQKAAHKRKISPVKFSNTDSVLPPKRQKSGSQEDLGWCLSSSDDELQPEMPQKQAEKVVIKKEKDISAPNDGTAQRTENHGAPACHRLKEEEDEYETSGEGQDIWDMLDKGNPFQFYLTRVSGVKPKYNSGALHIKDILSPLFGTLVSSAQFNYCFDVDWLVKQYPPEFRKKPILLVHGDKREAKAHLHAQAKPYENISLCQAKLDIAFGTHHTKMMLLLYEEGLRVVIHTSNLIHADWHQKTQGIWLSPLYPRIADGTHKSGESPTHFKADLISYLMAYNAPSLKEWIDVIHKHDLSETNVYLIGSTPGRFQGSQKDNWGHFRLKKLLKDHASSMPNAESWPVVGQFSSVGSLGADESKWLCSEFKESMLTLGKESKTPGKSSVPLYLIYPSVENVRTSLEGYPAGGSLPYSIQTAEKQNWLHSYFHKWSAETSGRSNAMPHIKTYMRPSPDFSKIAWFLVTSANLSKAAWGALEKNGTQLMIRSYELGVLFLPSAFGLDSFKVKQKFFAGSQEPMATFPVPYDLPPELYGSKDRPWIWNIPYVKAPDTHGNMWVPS
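Recombinant human Tdp1 (E. coli-expressed, 1 nM final) preincubated with compounds 15 min at room temperature, then 5'-biotin/3'-phosphotyrosine-FITC DNA substrate (15 nM final) added for 5 min. AlphaScreen beads (10 ug/ml final) added 10 min; cleavage lowers signal.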
DT40 TDP1 CPT: DT40-hTDP1 cell growth loss with CPT; chicken DT40 Tdp1-/-;hTDP1 cells + 20 nM CPT, ATP luminescence, 48 h; Potency, µM (highest dose often 46.2 µM), inactives show at the highest dose activity change, negative = growth inhibition, most hits filed as inhibitors; hit rate 12% among 420,000; AID 686979; further: potency means the concentration at half of the fitted maximal effect; on the % scale 0 is the no-effect control and ±100 the full control effect; nearly all actives have a fitted effect of over 55% in size
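Chicken DT40 Tdp1-/- cells stably complemented with human TDP1 were seeded at 400 cells/well in medium containing 20 nM camptothecin, exposed to pin-transferred compounds, and grown at 37 °C for at least 48 hr. Viability was read as ATP luminescence.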
Numbers without * were called inactive; ? = inconclusive; / = no result given; [ ] = dose if it differs, or a comment. Unless noted, the call rests on the fitted dose curve; in most records, active means well fitted curve in the direction sought with a large enough effect; inconclusive means small, poorly fitted or top-dose-only effect, or another doubt; inactive means no such curve, though single readings can be large; an effect the other way counts as inactive or inconclusive.

SMILES	TDP1 cell noCPT	TGFb SMAD3 inh	HepG2 tox	IL1B secr inh	TDP1 block	DT40 TDP1 CPT
CCc1ccc([C@H]2[C@@H]3C(=O)C[C@@H]4C(=O)N(C5CCCCC5)C(=O)[C@@H]4[C@@H]3CN2S(=O)(=O)c2ccc(C)cc2)cc1	?	-16%	-2%	?	/	?
COc1ccc(CC(=O)NC(=S)NNC(=O)COc2c(C)cccc2C)cc1	16µM*	-12%	-16%	22	5%	16µM*
CCc1cc2c(s1)-n1c(C)nnc1CN=C2c1ccccc1Cl	-19%	/	/	/	/	?
O=C(NCC(c1cccs1)N1CCOCC1)c1cc([N+](=O)[O-])cc([N+](=O)[O-])c1 (stereo not drawn)	?	-7%	-7%	-62*	3%	-29%
COc1cc(/C=C/c2nc3ccccc3c(=O)n2-c2ccc(Br)c(C)c2)ccc1O	16µM*	?	-38%	/	8%	21µM*
CCOC(=O)c1c(NC(NC(=O)CF)C(Cl)(Cl)Cl)sc2c1CCCC2 (stereo not drawn)	?	?	-20%	-13	11%	13µM*
CNC(C)Cc1ccc2c(c1)OCO2 (stereo not drawn)	-14%[92.5 µM]	/	/	/	/	-26%[92.5 µM]
COCCN(C(=O)CCl)c1c(C)cccc1C	/	/	/	/	11%	/
COC(=O)C1=C(c2ccccc2OCc2ccccc2)C[C@@H]2CC[C@H]1N2C	23µM*	2%	-31%	-15	/	?
COc1ccc(-n2c(/C=C/c3ccc(O)c(OC)c3)nc3ccccc3c2=O)cc1	26µM*	33%	-20%	-67*	-2%	21µM*
CCCNC(=O)N1[C@H]2CC[C@@H]1C(C(=O)OC)=C(c1cccc(Cl)c1)C2	?	2%	3%	39	1%	?
CCOc1c(Cl)cc(CNCCc2c[nH]c3ccccc23)cc1OC	15µM*	?	-103%	-87*	2%	?
COCCN1C(=NCCCOC(C)C)N[C@@H](c2ccccc2)C(C(=O)OC)=C1C	?	-21%	-21%	20	/	?
O=C(CC1CCCCC1)N1CCC(c2nc(-c3ccc(S(=O)(=O)N4CCCC4)cc3)no2)CC1	8.2µM*	-5%	-4%	-6	-8%	21µM*
COc1ccc(C(c2nnnn2Cc2ccccc2)N2CCC3(CC2)C(=O)NCN3c2ccccc2)cc1 (stereo not drawn)	?	11µM*	-1%	-58*	/	?
CCn1cnc2c(Nc3cccc(Cl)c3)nc(N[C@@H]3CCCC[C@@H]3N)nc21	/	/	/	/	8%	/
COC(=O)[C@@]1(Cc2ccccc2)[C@H]2c3cc(C(=O)N(C)C)n(C)c3C[C@H]2CN1C(=O)c1ccccc1	/	/	/	/	12%	/
CN(C[C@H](Cc1ccccc1)N(C[C@H](Cc1ccccc1)N(CC1(c2ccccc2)CC1)N=O)N=O)N=O	18µM*	-18%	-18%	0	3%	?
CC(=O)[C@@]1(O)CCC2C3CC=C4C[C@@H](O)CC[C@]4(C)C3CC[C@@]21C (stereo partly drawn)	-3%	23%	1%	23	0%	7%
CC(=O)[C@@]1(O)CC[C@H]2[C@@H]3CCC4=CC(=O)CC[C@]4(C)C3(F)[C@@H](O)C[C@@]21C (stereo partly drawn)	-14%	/	/	/	/	13%
C=C[C@H]1CN2CC[C@@H]1C[C@H]2[C@@H](O)c1ccnc2ccccc12	/	/	/	/	12%[21 µM]	/
OCC(Cl)CCl (stereo not drawn)	4%	0%	-6%	-6	0%	-1%
C=C[C@H](Cc1ccccc1)N(Cc1ccccc1)S(=O)(=O)N(Cc1ccccc1)[C@H](C=C)Cc1ccccc1	13µM*	-2%	2%	44	1%	?
Cc1ccc(CCNC(=O)C2CCCN(Cc3nc(-c4cccc(Cl)c4)oc3C)C2)cc1 (stereo not drawn)	15µM*	-19%	-27%	/	3%	12µM*
CCOC(=O)c1c(C)[nH]c(C)c1S(=O)(=O)N1CCC(C(=O)N2CCN(c3cccc(Cl)c3)CC2)CC1	?	?	-4%	/	-1%	?
CCN(CC)c1ccc(/C=C2/C(=O)NC(=O)N(Cc3ccco3)C2=O)cc1	-3%	-3%	-1%	-64*	?	-1%

Source: PubChem BioAssay (National Center for Advancing Translational Sciences (NCATS))
